# Sampled rows, rich in hits. Any-hit rate of the full collection: about 8.3%.
# LASV entry inh – inhibitors of Lassa virus binding or cell entry | Lassa virus pseudotype entry inhibition, cell reporter | Potency, µM (titrated, usually from 37.9 µM), actives largely listed as inhibitors | 300,000 compounds, 1.2% hits; calls by dose curve; tested in HEK293 cells; further: nearly all actives have a fitted effect of over 50% in size
# FMDV inh – antivirals against foot and mouth disease virus | FMDV antiviral cell-based qHTS | Potency, µM (doses to about 57.9 µM), actives largely listed as inhibitors | 410,000 compounds, 1.2% hits; calls by dose curve; tested in HEK293T cells; further: read-out not given here; nearly all actives have a fitted effect of over 45% in size
# HCV inhibitor – blocks hepatitis C virus | Huh7.5.1 HCVcc-Cre infection, luciferase reporter, 44 h | Potency, µM (doses to about 41.8 µM), usual class: inhibitors | 340,000 compounds, 3.4% hits | AID 651820
#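 Whole-lifecycle infectious HCVcc-Cre system; cells 1,000/well, compound then virus (~0.5 moi) added 4 h after plating, 44 h culture. Luciferase read 15 sec following 15 min substrate incubation, room temp.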
# Giardia FBPA inh – blocks Giardia fructose-bisphosphate aldolase activity | purified Giardia FBPA | Potency, µM (highest dose often 59.6 µM), usual class: inhibitors | 290,000 compounds, 0.71% hits; further: nearly all actives have a fitted effect of over 55% in size
# Target sequence (A8B2U2 whole entry, looked up): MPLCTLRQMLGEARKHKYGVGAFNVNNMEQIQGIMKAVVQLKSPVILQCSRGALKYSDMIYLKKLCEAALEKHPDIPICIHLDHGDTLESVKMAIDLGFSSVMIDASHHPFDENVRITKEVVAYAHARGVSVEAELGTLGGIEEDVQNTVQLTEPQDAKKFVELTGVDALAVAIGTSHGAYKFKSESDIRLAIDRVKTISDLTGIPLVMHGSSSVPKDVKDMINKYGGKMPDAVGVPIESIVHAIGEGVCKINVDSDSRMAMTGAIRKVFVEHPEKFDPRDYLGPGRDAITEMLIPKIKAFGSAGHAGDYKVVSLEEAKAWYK
#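 40 nM FBPA preincubated 10 min at RT with compound (up to 57.5 uM final), then substrate plus GAPDH/TPI/NAD/arsenate coupling and diaphorase/resazurin added. Fluorescence read after 20 min at RT, 525/598 nm.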
# MARV entry inh – blocks Marburg virus binding to or entry into cells; 300,000 compounds, 1.8% hits; Marburg virus pseudotyped entry inhibition, cell reporter; Potency, µM (titrated, usually from 37.8 µM), most hits filed as inhibitors; AID 540276; calls by dose curve; tested in HEK293 cells
# HCMV inh – inhibitors of human cytomegalovirus; HFF cells, HCMV-luciferase reporter, 72 h; hits give low values; activity change, negative = inhibition, % at 57.5 µM; 410,000 compounds, 4.5% hits; in the data active means activity change below about -60%; inconclusive means no clear call, values can overlap the other calls; inactive means above about -39%
#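 Compounds were evaluated in HFFs infected with an HCMV luciferase reporter virus (MOI 1 PFU/cell). Luciferase in lysates collected 72 h post infection served as the replication measure.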
# A number is an active result; – = inactive; ? = inconclusive; · = not tested or not shown; [ ] = dose if it differs, or a comment. Unless noted, the call rests on the fitted dose curve; in most records, active means well fitted curve in the direction sought with a large enough effect; inconclusive means small, poorly fitted or top-dose-only effect, or another doubt; inactive means no such curve, though single readings can be large; an effect the other way counts as inactive or inconclusive.
SMILES,LASV entry inh,FMDV inh,HCV inhibitor,Giardia FBPA inh,MARV entry inh,HCMV inh
O=C(CN1C(=O)NC2(CCCC2)C1=O)Nc1nc(-c2ccc(F)cc2)cs1,?,?,13µM,–,?,–
Cn1nc(C(F)(F)F)c2cc(C(=O)Nc3ccc(C(F)(F)F)cc3)sc21,?,?,?,–,?,-106
C[C@@H](C(=O)NCc1c(F)cccc1Cl)N1C(=O)N2CCc3c([nH]c4ccccc34)[C@@]2(C)C1=O,·,?,11µM,–,·,–
O=C(O)[C@@H]1CN[C@@H](C(=O)O)C1,·,–,·,·,·,·
COc1ccc(C2=NN(c3ccccc3)C(=O)/C2=C\c2ccc(O)c(OC)c2)cc1,·,–,–,–,·,–
CCN(CC)Cc1ccc(NC(=O)c2sc3cc(Cl)ccc3c2Cl)cc1,?,?,?,–,?,-103.8
CC(NC(=O)/C(C#N)=C/c1cn[nH]c1-c1ccccc1)c1ccccc1 (centres undefined),11µM,–,?,–,?,–
COc1ccc(CN(C)C[C@@H]2OCCCC[C@H](C)Oc3ccc(NC(=O)Cc4ccccc4)cc3C(=O)N([C@@H](C)CO)C[C@@H]2C)cc1,·,–,·,·,·,–
O=C(COC(=O)[C@H](Cc1c[nH]c2ccccc12)NC(=O)c1cccs1)NCc1ccccc1,–,–,–,–,–,–
CCOC(=O)N1CCN(c2ncc3c(n2)CC(c2ccccc2O)CC3=O)CC1 (centres undefined),?,22µM,·,·,–,?
Cc1cc(=O)n2[nH]c(NC(=O)c3cccc(Cl)c3)nc2n1,–,–,·,·,?,–
O=C1ON=C(c2ccccc2)/C1=C/c1ccc(OS(=O)(=O)c2ccccc2)cc1,–,32µM,–,–,–,–
CN(C)CCCN(C(=O)c1ccc([N+](=O)[O-])s1)c1nc2cc3c(cc2s1)OCCO3,·,–,–,–,·,–
CC(=O)Nc1ccc(Sc2ccc([N+](=O)[O-])o2)cc1,?,35µM,?,·,?,-98
O=C(CSc1nc2c([nH]c3ccccc32)c(=O)n1-c1ccccc1)Nc1ccc2c(c1)OCO2,–,–,·,·,·,–
CS(=O)(=O)CCNCc1ccc(-c2ccc3ncnc(Nc4ccc(OCc5cccc(C(F)(F)F)c5)cc4)c3c2)o1,28µM,·,·,·,·,·
O=C(NCCc1ccc(F)cc1)C(=O)NCC1CCCN1S(=O)(=O)c1ccccc1 (centres undefined),7.08µM,39.8µM,11.2µM,·,?,–
COc1ccc([C@H]2C[C@H](O)[C@@H](n3cc(-c4ccc(F)cc4)nn3)CN2Cc2cccs2)cc1,?,?,·,·,·,-67.1
O=C(CSc1n[nH]c(-c2ccccn2)n1)Nc1cccc(Cl)c1,?,–,10µM,·,?,-98
OC(COc1ccccc1)CN1CCN(CC(O)COc2ccccc2)CC1 (centres undefined),·,–,–,–,·,–
CCc1nc2c(cnn2-c2ccc(Cl)cc2)c(=O)n1-c1ccc(OC)c(Cl)c1,–,–,·,·,–,–
COc1ccccc1Oc1ncnc2sccc12,?,–,–,–,–,–
Clc1cccc(Nc2nc(-c3cccnc3)cs2)c1,·,–,2.82µM,–,·,–
Cc1ccc(CC(Cc2nc3ccccc3[nH]2)c2nc3ccccc3[nH]2)cc1 (centres undefined),·,·,·,–,·,·
CCCCCC(O)(c1ccc(OC)cc1)C(CN1CCOCC1)c1ccccc1 (centres undefined),?,–,?,–,?,-60.6
SMILES,LASV entry inh,FMDV inh,HCV inhibitor,Giardia FBPA inh,MARV entry inh,HCMV inh
CCOC(=O)N1CCN(c2ncnc3scc(-c4ccccc4)c23)CC1,–,–,8.9µM,–,?,–
CN(C)S(=O)(=O)c1ccc(C(=O)NCCSc2c(-c3ccccc3)[nH]c3ccccc23)cc1,?,?,·,·,–,-72
O=C(CN1CCCC1)Nc1ccc(-c2nc3cc(NC(=O)CN4CCCC4)ccc3o2)cc1,?,–,?,–,?,-100
COc1ccc(C)cc1NC(=O)Cn1c(=O)n(Cc2nc(C)no2)c(=O)c2ccccc21,–,–,·,·,·,–
COc1ccc(N(C(=O)c2ccco2)C(C(=O)NC2CCCCC2)c2ccccc2)cc1 (centres undefined),?,–,–,·,–,-77
CCOc1ccccc1-c1nnc2n1N=C(c1cc(OC)ccc1OC)CS2,·,·,·,–,·,·
COCc1nnc(NC(=O)c2sc3ccccc3c2Cl)s1,–,–,–,–,–,–

# From PubChem
